# Laboratory results published in PubChem BioAssay (NCI).
# Compounds without any hit were thinned out: in the full panel of roughly 83,000, 20% have a hit.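 Single-dose data. Exposure time 48 hours. Values below 10 considered active.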 A number with no mark means an inactive call. Activity calls are given as the source filed them.
# How the values were obtained:
# Assay in all cases: NCI-60 one-dose screen, 48 h (100 = growth as untreated, 0 = no growth, -100 = all killed)
# Conditions in all cases: 10 µM unless noted
# [1] = test system: HCT-15 colon
# [2] = test system: HT29 colon
# [3] = test system: SNB-19 CNS
# [4] = test system: U251 CNS
# [5] = test system: PC-3 prostate
# [6] = test system: SK-MEL-5 melanoma
# [7] = test system: UACC-62 melanoma
# [8] = test system: LOX IMVI melanoma
# [9] = test system: SK-MEL-28 melanoma
# [10] = test system: SK-MEL-2 melanoma
# [11] = test system: EKVX NSCLC
# [12] = test system: SN12C renal
# [13] = test system: UO-31 renal
# [14] = test system: TK-10 renal
# [15] = test system: ACHN renal
# [16] = test system: CAKI-1 renal
# [17] = test system: A498 renal
# [18] = test system: CCRF-CEM leukemia
# [19] = test system: MOLT-4 leukemia
SMILES,growth [1],growth [2],growth [3],growth [4],growth [5] [%],growth [6],growth [7],growth [8],growth [9],growth [10],growth [11],growth [12],growth [13],growth [14],growth [15],growth [16],growth [17],growth [18],growth [19]
O=C(C1=Cc2cc3ccccc3n2Cc2cnnn21)c1ccccc1,38.6%,7.8% (active),32.2%,32.6%,47.7,45.8%,44.4%,49.8%,64.8%,44.1%,82.9%,50.3%,64.8%,72.7%,74.6%,58%,71.7%,53%,42.1%
CCCCCCCCCCCCCCCCCCNC(=O)[C@H]1CSC(c2ccc(OC)cc2O)N1 (some centres undefined),80.7%,45.3%,81.2%,63.9%,69.7,93.1%,74.9%,62.4%,50.5%,75.6%,102%,14.3%,53.5%,94.7%,88.1%,89.8%,81.3%,6.93% (active),17.3%
CCCCCCCCC(C)OC(=O)c1nn(C(C)=O)c2ccccc12 (centres undefined),101%,103%,107%,94.7%,95.7,97.7%,92.3%,103%,116%,97.7%,92.2%,102%,83.1%,93.2%,107%,91.1%,109%,100%,109%
CCOC(=O)/C(C#N)=C1/C(=O)Nc2ccccc21,106%,112%,104%,113%,94.2,115%,103%,99%,115%,122%,117%,96.3%,71.1%,130%,102%,99.4%,132%,67.1%,138%
CCCCNC(=O)Oc1ccc(/C(=C(\C)c2ccccc2)c2ccc(OCCN(CC)CC)cc2)cc1,17.7%,4.17% (active),89.2%,53.8%,59.6,48.2%,68.3%,74.8%,75.7%,92.1%,80.8%,83.3%,44.1%,88.1%,88%,82.5%,65.3%,60.1%,42%
Cc1ccc(S(=O)(=O)c2nc(-c3ccccc3)oc2S(C)(=O)=O)cc1,-14.2% (active),-6.17% (active),60.9%,60.7%,84,88.8%,75.7%,-32.7% (active),62.6%,67.5%,74.1%,0.543% (active),2.62% (active),-72.8% (active),-99.7% (active),-98.9% (active),85.2%,0.985% (active),-16.3% (active)
COc1ccc(-c2cc(-c3ccccc3)nc(SCCCC(=O)NO)n2)cc1OC,16.5%,15.1%,20%,1.87% (active),13,-69.8% (active),-22.3% (active),-61.6% (active),21.5%,-1.51% (active),8.24% (active),13.8%,-39.6% (active),4.89% (active),-0.775% (active),-37.9% (active),-24.9% (active),6.42% (active),2.96% (active)
O=C(NNC(=S)Nc1ccccc1)c1cc2ccc1CCc1ccc(cc1)CC2,40.2%,76.1%,56.9%,49.3%,57.8,43.8%,55.9%,59.4%,73.5%,74.5%,76.3%,58.3%,82.2%,99.6%,61.4%,63.8%,61%,33.8%,57%
CC(C)(C)n1cc(-c2ccnc(NCCCNS(=O)(=O)c3ccc(C(F)(F)F)cc3)c2)c(-c2cccc(O)c2)n1,-55.6% (active),2.27% (active),6.04% (active),12.9%,13.2,16.7%,48.7%,-81.8% (active),-48.3% (active),0.948% (active),36.3%,40.3%,40.7%,92.2%,25.3%,37.8%,60.1%,21.4%,2.23% (active)
COc1cccc(-c2nc3sccn3c2-c2ccnc(NCCCNS(=O)(=O)c3ccc(C(F)(F)F)cc3)c2)c1,38.7%,47.2%,69.4%,55.1%,29.1,5.99% (active),43%,55.3%,72.4%,65.7%,46%,47.9%,29.7%,85.5%,56%,40.3%,43%,40.4%,26.4%
CCCCCCN1CSC(=S)N(CCCCCC)C1,103%,115%,106%,103%,83.6,94.5%,95.3%,91.8%,102%,124%,91.7%,104%,79.3%,111%,109%,81.3%,94.2%,88.2%,107%
COc1ccc(Cn2cc3c(c2-c2cc(OC)c(OC)c(OC)c2)CCc2cnoc2-3)cc1,17.5%,11%,44.3%,29.3%,25.7,17%,40.5%,38.1%,45%,42.8%,34.8%,34.6%,30.4%,73.8%,33.1%,21.2%,3.83% (active),12.9%,23.3%
CCc1ccc(-c2ccc(=O)n(-c3ccc(S(N)(=O)=O)cc3)n2)cc1,29.7%,11.8%,57.6%,35%,35,12.9%,38.5%,55.1%,49.4%,1.5% (active),69.1%,58.4%,38.4%,76.8%,60.3%,36.7%,40.3%,27.9%,16%
Cc1ccc(-c2nc(C#N)c(S(=O)(=O)n3nc(-c4ccccc4)cc3N)o2)cc1,67.6%,56%,93.7%,96.7%,101,99.8%,94.3%,28%,108%,99.4%,99%,90.2%,92%,18.1%,25.3%,-41.1% (active),126%,4.2% (active),1.21% (active)
Cc1nc2ncccc2nc1Nc1ccc(S(=O)(=O)Nc2ccccn2)cc1,123%,121%,88.5%,94.4%,88.1,99%,89.4%,85.1%,101%,104%,98%,93.7%,61.5%,106%,95.2%,82.6%,104%,107%,91.9%
COc1ccc(-c2nc(SCCC(C)C)nc(Nc3ccc(F)c(Cl)c3)c2C#N)cc1,84.9%,75.9%,77.9%,33.7%,80,94.1%,97.5%,76.4%,105%,120%,55.7%,56.7%,56.6%,62.6%,47.8%,75.5%,76.8%,71%,86.1%
